Screening results deposited in PubChem by National Center for Advancing Translational Sciences (NCATS).
Most compounds without a hit are left out; they make up all but 11% or so of the library.
BAZ2B block: BAZ2B (human) inhibition. Potency, µM (titrated, usually from 114 µM), for inactives: at the highest dose activity change, negative = inhibition, usual class: inhibitors. AlphaScreen BAZ2B-H3K14Ac peptide displacement. Q9UIF8. 360,000 compounds, 4.4% hits. AID 504333; note: % is set by controls: 0 for no effect and ±100 for the full control effect; nearly all actives have a fitted effect of over 60% in size
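In this displacement format the biotinylated H3(5-23) peptide acetylated at Lys14 serves as ligand at 50 nM, with BAZ2B at 50 nM in PBS pH 7.4 containing 0.01% Tween-20. Donor and acceptor beads are 10 ug/mL final.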
G9a inh: inhibitors of human histone lysine methyltransferase G9a | 350,000 compounds, 8.8% hits | AID 504332 | Potency, µM (doses to about 102 µM), inactives show top-dose activity, negative = inhibition, hits mostly inhibitors | Q96KQ7 | G9a H3K9 monomethylation, AlphaScreen, 2 h; note: % is set by controls: 0 for no effect and ±100 for the full control effect; nearly all actives have a fitted effect of over 75% in size
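Enzyme 20 nM + cpd, 15 min RT; add b-H3K9 pep 500 nM / SAM 20 uM; 2 h RT; anti-H3K9me1 Ab 0.5 ug/mL + SA donor / anti-rabbit acceptor beads 20 ug/mL each, 10 min; AlphaScreen read.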
HP1b chromo inh: HP1-beta chromodomain-methylated histone interaction inhibition; P83916; AlphaScreen HP1-beta / biotin-H3K9me3 peptide binding; Potency, µM (top dose mostly 114 µM), without a hit: at the top dose activity change, negative = inhibition, usual class: inhibitors; 390,000 compounds, 0.56% hits; AID 540317; note: nearly all actives have a fitted effect of over 70% in size
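HP1-beta protein (50 nM final) preincubated 30 min at room temperature with biotinylated H3(1-18)K9me3 peptide (50 nM) in PBS pH 7.4, 0.01% Tween-20, then compound added for 30 min. AlphaScreen streptavidin donor/nickel chelate acceptor beads (10 ug/mL final), 30 min dark, luminescence read.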
JMJD2A Tudor inh: blocks the human JMJD2A Tudor domain; AlphaScreen JMJD2A-Tudor / H3K4me3 peptide binding; Potency, µM (doses to about 114 µM), without a hit: at the highest dose activity change, negative = inhibition, usual class: inhibitors; 390,000 compounds, 4.4% hits; O75164; note: % is set by controls: 0 for no effect and ±100 for the full control effect; nearly all actives have a fitted effect of over 50% in size
L3MBTL1 inh: inhibitors of human L3MBTL1 | AlphaScreen L3MBTL1–H3K9me1 peptide binding | Potency, µM (doses to about 57.1 µM), inactives show at the highest dose activity, negative = inhibition, most hits filed as inhibitors | 230,000 compounds, 0.66% hits | AID 485360; note: % is set by controls: 0 for no effect and ±100 for the full control effect; nearly all actives have a fitted effect of over 60% in size
Target sequence (Q9Y468 whole entry, looked up): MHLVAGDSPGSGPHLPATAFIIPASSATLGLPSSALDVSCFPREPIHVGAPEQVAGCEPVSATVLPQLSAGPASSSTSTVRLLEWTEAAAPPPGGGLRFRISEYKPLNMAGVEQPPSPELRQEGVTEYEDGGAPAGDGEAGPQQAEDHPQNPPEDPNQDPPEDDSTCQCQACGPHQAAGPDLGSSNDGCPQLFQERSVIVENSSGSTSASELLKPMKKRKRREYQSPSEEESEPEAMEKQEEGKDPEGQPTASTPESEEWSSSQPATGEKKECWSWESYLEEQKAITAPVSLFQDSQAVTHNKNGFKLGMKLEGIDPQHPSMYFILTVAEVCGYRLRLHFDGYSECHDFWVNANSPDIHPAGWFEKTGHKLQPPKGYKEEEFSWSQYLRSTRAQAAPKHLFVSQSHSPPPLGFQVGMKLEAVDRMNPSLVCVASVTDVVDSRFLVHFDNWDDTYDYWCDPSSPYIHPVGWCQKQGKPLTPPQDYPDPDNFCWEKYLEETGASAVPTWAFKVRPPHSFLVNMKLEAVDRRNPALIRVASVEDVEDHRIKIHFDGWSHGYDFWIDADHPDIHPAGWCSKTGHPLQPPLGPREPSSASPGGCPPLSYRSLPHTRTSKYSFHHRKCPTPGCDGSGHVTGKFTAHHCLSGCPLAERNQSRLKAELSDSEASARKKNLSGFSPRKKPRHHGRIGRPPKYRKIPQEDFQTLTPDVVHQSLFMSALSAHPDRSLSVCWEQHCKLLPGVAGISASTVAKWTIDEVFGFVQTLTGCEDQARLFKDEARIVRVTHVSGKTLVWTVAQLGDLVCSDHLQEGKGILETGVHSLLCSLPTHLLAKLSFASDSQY
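AlphaScreen assay: L3MBTL1 (50 nM final) was preincubated 30 min at room temperature with biotinylated H3(1-15)K9me1 peptide (75 nM final), then 30 min with library compounds; streptavidin donor and nickel chelate acceptor beads (10 ug/mL final) added, 30 min dark.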
The depositor's hits bear a star; ? = inconclusive; · = no result shown; ! = not active in a repeat; [ ] = another dose, or the depositor's remark. Calls come from the whole dose curve; as a rule, active = well fitted inhibition curve with a large enough effect; inconclusive = small, poorly fitted or top-dose-only effect; inactive = no such curve, though single readings can be large or run the other way. Potency is the fitted concentration of half-maximal effect.

SMILES	BAZ2B block	G9a inh	HP1b chromo inh	JMJD2A Tudor inh	L3MBTL1 inh
COc1ccc(CN(C)CC(=O)NC(=O)NCc2ccccc2)c(OC)c1	-2%	-3%	26%	-17%	1%
N#Cc1ccc(/C=C/C(=O)c2ccco2)cc1	-3%	14µM*	32%	-1%	-21%
Cc1ccc2c(c1)c1c(n2CC(O)CNC(CO)(CO)CO)CCCC1 (stereo not given)	?	50µM*	-2%	?	·
COc1ccc(CC(=O)n2[nH]c(=O)ccc2=O)cc1OC	-32%	1.1µM*	8.9µM*	8.9µM*	3%
CCOC(=O)C1=C(N)n2c(s/c(=C\c3ccco3)c2=O)=C(C(=O)OCC)C1c1ccco1 (stereo not given)	7.9µM*	?	-18%	?	-3%
COc1ccc(N2CCN(C(=O)c3sc4nc(-c5ccc(F)cc5)cn4c3C)CC2)cc1	6%	?	62%	-10%	-1%
CCN1CCN(c2ccc(S(=O)(=O)N3CCOCC3)cc2NC(=O)C(C)Oc2ccc(Cl)cc2)CC1 (stereo not given)	-31%	11µM*	2%	-25%	-6%
Cc1ccc(C(=O)CSc2nc(N)cc(=O)[nH]2)cc1C	2%	19%	24%	-24%	-5%
Cc1nc2cc(C(=O)OCC(=O)Nc3cccc(Cl)c3)ccc2n1-c1ccccc1	5%	50µM*	45%	-23%[57.1 µM]	-9%
CCOC(=O)c1[nH]c2ccc(Cl)cc2c1NC(=O)/C=C/c1ccc2c(c1)OCO2	-7%	51%[59 µM]	35%	-9%	5%
CCc1ccc(Nc2n[n+](-c3ccccc3)c(-c3cc(OC)c(OC)cc3Br)s2)cc1	32µM*	?	-6%	79µM*	-3%
O=C(CCS(=O)(=O)c1cc(Br)cc2c1N(C(=O)C1CC1)CC2)N1CCN(c2ccc(F)cc2)CC1	-22%	-38%[59 µM]	-23%	-23%	·
CCN1CCN(c2cc(C)c3cc(NC(=S)NCc4cccs4)ccc3n2)CC1	-37%	45µM*	-5%[57 µM]	?	·
CCOc1ccc(NC(=O)CN(C)C(=O)c2cc(-c3ccc(OC)cc3)nc3ccccc23)cc1OCC	-33%	50µM*	19%	-32%	-5%
COc1ccc(/C=C/C(=O)NC(=S)NNC(=O)Cc2cccs2)cc1	6%	32µM*	41%	13%	·
O=C(COC(=O)c1c2c(nc3ccccc13)CCN(Cc1ccccc1)C2)Nc1c(F)cccc1F	-39%	15%[59 µM]	6%	?	-9%
CCOC(=O)c1c(-c2ccccc2)oc2ccc(N(C(C)=O)S(=O)(=O)c3ccc(C)cc3)cc12	-1%	6%[59 µM]	12%	-10%	·
O=C(NCCCN1CCc2ccccc2C1)C1CCN(c2nnc(-n3cccc3)s2)CC1	-35%	50µM*	22%	?	-14%
CCOc1ccc(CNC(=O)c2cc(=O)[nH]c3ccc(S(=O)(=O)N4CCCC4)cc23)cc1	-1%	-4%[59 µM]	20%	-9%	·
c1ccc(-c2csc(NC3=NCCCCC3)n2)cc1	-38%	14%[59 µM]	25%	-9%	5%
O=C(O)Cc1sc(Nc2ccc(Cl)cc2)nc1-c1cccs1	?	?	-4%	-28%	-14%
Cc1c(C(=O)O)cccc1-c1ccc(C=O)o1	-10%	?	5%	-31%	?
Cc1cccc(N2CCN(C(=O)Cn3ncc4c3-c3cc(C)ccc3OC4)CC2C)c1 (stereo not given)	32µM*	?	-9%	?	·
Cc1[nH][nH]c(=O)c1C(c1c(C)[nH][nH]c1=O)c1cn(Cc2ccc(Cl)c(Cl)c2)c2ccccc12	28µM*	8.9µM*	?	50µM*	?
COC(=O)C1=C(C)N(Cc2ccccc2)C(=NCc2ccco2)N[C@H]1c1ccc(Br)cc1	79µM*	0%[12.7 µM]	·	·	·
SMILES	BAZ2B block	G9a inh	HP1b chromo inh	JMJD2A Tudor inh	L3MBTL1 inh
Cc1cc(=O)oc(C)c1C(=O)NNC(=O)C1(C)CC1Br (stereo not given)	5%	7%	21%	-8%	5%
Cc1c(O)ccc2c(CN3CCN(Cc4ccccc4)CC3)cc(=O)oc12	2%	-13%	25%	-22%	·
S=C(NCc1cccnc1)Nc1cccc2ccccc12	3%	-8%[59 µM]	49%	-5%	2%
COC(=O)/C=C1\N/C(=N\c2nc(C)cc(C)n2)N(c2ccc(Cl)cc2)C1=O	-8%	·	8%	20µM*	-1%
CCN1CCN(CC(=O)Nc2cc(S(=O)(=O)N3CCCCC3)ccc2Cl)CC1	·	·	?	22µM*	-15%
CCOc1cc(CNc2ccc3c(c2)OCCO3)cc(Br)c1OCC(N)=O	45µM*	13µM*	-39%	50µM*	-18%
CCCCNC(=O)C(CC)Sc1nnc(-c2ccc(F)cc2)c(-c2ccc(F)cc2)n1 (stereo not given)	-7%	1%[59 µM]	-6%	-17%	·
Cc1ccc(-c2csc3ncn(-n4c(C)ccc4C)c(=O)c23)o1	?	10µM*	-6%	?	-3%
CCc1ccc(CNC(=O)Cc2ccc(NC(=O)N3CCSc4ncccc43)cc2)cc1	-3%	?	40%	-15%	·
O=C(CC(=O)NCCc1ccccc1)NCCc1ccccc1	-20%	11%	13%	-12%	·
COc1ccc(CCN(C)C(=O)C(CCSC)NC(=O)c2ccco2)cc1OC (stereo not given)	14%	-5%[12.7 µM]	36%	-10%	-3%
O=C(c1ccccc1)N1CCC(c2nc3c(nnn3Cc3ccco3)c(=O)[nH]2)CC1	9%	17%	16%	-19%	4%
O=C(c1ccco1)N1CCc2[nH]nc(-c3ccccc3)c2C1	-33%	79µM*	42%	-15%	·
COc1cc(/C=C2\N=C3CCCCCN3C2=O)ccc1O	-24%	?	39%	-18%	·
CCOC(=O)C1=C(C)N(c2ccc(OC)cc2)C(=O)/C1=C\c1cccs1	?	-7%[59 µM]	-3%	-31%	?
Cc1cc(=O)oc2c3c(ccc12)OCN(Cc1ccc(Cl)cc1)C3	9%	-50%[59 µM]	28%	7%	·
O=C(Nc1ccc([N+](=O)[O-])cc1)C(=O)Nc1cccc(C(=O)O)c1	-18%	-32%	26%	-17%	-2%
Cc1cc2ccccc2n1CCNC(=O)c1cccs1	?	35µM*	?	?	-17%
O=C(CCN1C(=O)c2ccccc2Sc2ncccc21)Nc1ccc(F)cc1	-35%	?	10%	-31%	·
O=C(NCc1ccc(F)cc1)C(=O)NCC1OCCCN1S(=O)(=O)c1cccs1 (stereo not given)	-3%	36%	11%	-8%	·
O=c1[nH]c(=S)[nH]nc1Cc1ccccc1	-7%	40µM*	28%	?	22%
Oc1cc(Br)ccc1C=Nc1ccc(N2CCCCC2)cc1	?	45µM*	61%	-21%	-22%
COc1cccc(C2/C(=C(\O)c3ccc4c(c3)OCCO4)C(=O)C(=O)N2Cc2cccnc2)c1 (stereo not given)	-36%	56µM*	43%	-14%	·
CCCn1cc(SCC(=O)Nc2cc(C)on2)c2ccccc21	-16%	15%	36%	-2%	·
Cc1ccc(S(=O)(=O)c2c(Nc3ccc(C)c(C)c3)sc(C(=O)c3ccc4c(c3)OCO4)c2N)cc1	-10%	-1%[59 µM]	16%[57 µM]	-35%	·
